The text below walks through data of PubChem BioAssay (NCATS).

Inconclusive results are not listed. The source made the active and inactive calls. Calls follow the shape of the dose curve; as a rule, active = well fitted inhibition curve with a large enough effect; inconclusive = small, poorly fitted or top-dose-only effect; inactive = no such curve, though single readings can be large or run the other way.

A short description of this test: Primary qHTS for inhibitors of La Crosse Virus (LACV) - induced cell death in SH-SY5Y cells (AID 1508616).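 Also: top concentration of the series differs between compounds; higher means more rescue of cells from virus-induced death.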 As to conditions: SH-SY5Y LACV cytopathicity rescue, ATP luminescence, 6 d; series mostly up to 9.63 µM. An excerpt:
Assay Provider: Karin Peterson Ph.D.
National Institute of Allergy and Infection Diseases, National Institute of Health
La Crosse Virus (LACV) is a California serogroup mosquito-borne arbovirus, family Peribunyaviridae, which is an endemic pathogen in North America and can induce a rare, life-threatening neurological disease in children. LACV was first isolated in the early 1960s, from a summer "rural encephalitis" case in La Crosse, Wisconsin, USA. Since then, LACV encephalitis cases have been found in more than twenty states, with most cases in the Mississippi and Ohio River basins. The life cycle of LACV is maintained between the vector, the eastern tree-hole mosquito Aedes triseriatus, and vertebrate hosts including eastern gray squirrels (Sciurus carolinensis) and chipmunks (Tamiasstriatus grinseus). […] Most LACV infections in humans are asymptomatic or induce mild clinical symptoms of fever, headache, lethargy and vomiting. However, in some cases LACV can cause severe neuroinvasive disease, including encephalitis, meningitis, and meningoencephalitis, requiring hospitalization. To date, there is neither a licensed vaccine nor a Food and Drug Administration (FDA) approved antiviral therapy available to prevent or treat LACV encephalitis. The primary treatment for viral encephalitis is palliative care due to the lack of therapeutics. In the current study, we conducted a screen of 4,096 FDA approved and bioactive small molecules against LACV, by screening for rescue of LACV-induced cell death in SH-SY5Y cells.
LACV-induced cytopathicity assay
SEQUENCE No. (1,2, 3, etc.); […] (e.g., Cells, Incubation, Reagent, etc.); VALUE and DESCRIPTION.
1. Reagent; 2 uL; Cell solution.
3. Compounds; 23nL; Compound library
4. Reagent; 12 uL; LACV virus
6. Reagent; 24 uL; ATPLite (PerkinElmer)
7. Time; 5 min; Room temperature
8. Detection; Luminescence; View
NOTES (numbers refer to sequence above)
1. Seed 6000 SH-SY5Y cells (ATCC CRL-2266) in 2 microL/well media (DMEM/F12 10% FBS, 1x L-Glutamine, 1x Pyruvate, 1x NEAA, 1x Pen/Strep) in 384-well assay plates (tissue culture treated, white, solid bottom).
2. Incubate at 37 degrees C with 5% CO2 for 24 hr.
3. Dispense 23 nL/well compounds in DMSO via pin transfer.
4. Dispense 12 microL/well of LACV (LACV/human/1978) in media at 0.01 MOI.
5. Incubate at for 6 days at 37C 5% CO2
6. Dispense 24 microL/well of ATPLite 1step Luminescence assay system (PerkinElmer).
7. Incubate for 5 min at room temperature.
8. Read luminescence signal (Viewlux plate reader, PerkinElmer). Data was normalized with DMSO control wells containing LACV as 0%, and DMSO control wells without virus as 100%.
For `CC(C)Oc1cccnc1N(C)C1CCN(Cc2ccccc2)CC1`, the outcome was inactive.
For the molecule `Oc1ccc2c3c1O[C@H]1[C@@H](O)C=C[C@H]4[C@@H](C2)NCC[C@@]341`, the molecule was classed as inactive.
The same measure for `CC(=O)NCCc1c[nH]c2ccccc12`: “inactive”; for `c1ccc(C2(c3ccccc3)CC2C2=NCCN2)cc1` (stereo not given): “inactive”; for `CC[N+]1(CCOC(=O)C(O)(c2ccccc2)c2ccccc2)CCCCC1`: “inactive”.
Then `Cc1cc(O)ccc1Cl`, with “inactive”.
The same measure for `Fc1cc(Br)ccc1CBr`: “inactive”; for `Oc1ccc2c3c1O[C@H]1c4[nH]c5c(c4C[C@@]4(O)[C@@H](C2)N(CC2CC2)CC[C@]314)C[C@@]1(O)[C@H]2Cc3ccc(O)c4c3[C@@]1(CCN2CC1CC1)[C@H]5O4`: “inactive”.
In the case of `NC(=NCCC[C@H](N)C(=O)O)N[N+](=O)[O-]`, the molecule was classed as inactive.
With `CCCCCCCCCCCCCCCC[N+](C)(C)C`, the molecule was classed as inactive.
In the case of `O=[N+]([O-])c1c(Cl)c(Cl)cc(Cl)c1Cl`, the call was inactive.
On to `O=[N+]([O-])/N=C1\NCCN1Cc1ccc(Cl)nc1`, for which the outcome was inactive.
In the case of `NC(=O)CN1CC(O)CC1=O` (stereo not given), the outcome was inactive.
For `Cc1nccc2c1[nH]c1ccccc12`, the outcome was inactive.
Turning to `O=S(=O)(O)C(F)(F)C(F)(F)C(F)(F)C(F)(F)C(F)(F)C(F)(F)C(F)(F)C(F)(F)F`, the result was inactive.
As for `CCCN(CCC)c1c([N+](=O)[O-])cc(S(N)(=O)=O)cc1[N+](=O)[O-]`, the molecule was called inactive.
On to `C[C@]12N[C@H](Cc3ccccc31)c1ccccc12`, for which the call was inactive.
Then `CC(C)(C)C(O)C(Oc1ccc(Cl)cc1)n1cncn1` (stereo not given), with “inactive”; and `ClC1=C(Cl)[C@]2(Cl)[C@@H]3[C@@H]4C[C@@H]([C@H]5O[C@@H]45)[C@@H]3[C@@]1(Cl)C2(Cl)Cl`, with “inactive”; and `CO/C=C(/C(=O)OC)c1ccccc1Oc1cc(Oc2ccccc2C#N)ncn1`, with “inactive”.
Then `C#CCOC(=O)C1=CCCN(C)C1`, with “inactive”.
On to `NCCc1c[nH]c2ccc(O)cc12`, for which the molecule was called inactive.
Take `CCCCCCCCCC(CC)c1ccc(S(=O)(=O)O)cc1` (stereo not given): the molecule was called inactive.
For `CN[C@@H](C)[C@H](O)c1ccccc1`, the call was inactive.
With `CCCN1CCO[C@@H]2c3cc(O)ccc3OC[C@H]21`, the call was inactive.
Then `Clc1cnc(Oc2ccc(Oc3ncc(Cl)cc3Cl)cc2)c(Cl)c1`, with “inactive”; and `O=[N+]([O-])c1c2ccccc2cc2ccccc12`, with “inactive”; and `CC(O)CN1CCN(CC(=O)[O-])CCN(CC(=O)[O-])CCN(CC(=O)[O-])CC1.[Gd+3]` (stereo not given), with “inactive”.
`O=[N+]([O-])c1ccc([As](=O)(O)O)cc1`: the molecule was called inactive.
`CC1(C)CC/C(=C/c2ccc(Cl)cc2)C1(O)Cn1cncn1` (stereo not given): the result was inactive.
As to `CCCCCCCCc1ccc(O)cc1`, the molecule was called inactive.
Consider `CCC1(CCC(C)C)C(=O)NC(=O)NC1=O`, for which the outcome was inactive.
In the case of `Nc1ccc(Sc2ccc(N)cc2)cc1`, the molecule was classed as inactive.
For `CCOP(=O)(NC(C)C)Oc1ccc(SC)c(C)c1` (stereo not given), the molecule was called inactive.
The same measure for `CC(=O)[C@H]1CCC2C3CC[C@H]4C[C@H](O)CC[C@]4(C)C3CC[C@@]21C` (stereo not given in full): “inactive”; for `O=C(Nc1ccccc1-c1ccc(Cl)cc1)c1cccnc1Cl`: “inactive”; for `CCCCOC(=O)c1ccccc1C(=O)OCc1ccccc1`: “inactive”.
The same measure for `CC(Cc1ccc(O)cc1)NCC(O)c1cc(O)cc(O)c1` (stereo not given): “inactive”; for `CCC(=O)O[C@@H]1C=C2CCC3C(CCC4(C)C3CC[C@@H]4OC(=O)CC)C2CC1` (stereo not given in full): “inactive”; for `O=C(Cc1ccc(Cl)c(Cl)c1)N1CCCCC1CN1CCCC1` (stereo not given): “inactive”.
